Compound activity as filed in PubChem.
Compounds with a hit are over-represented: about 3.8% of the library has one in this group of screens.
DRV1 agonist – qHTS for Agonists of Human Resolvin D1 Receptor DRV1. Probable G-protein coupled receptor 32 (Homo sapiens), O75388. CHO-K1 GPR32 beta-arrestin PathHunter luminescence, 90 min; zero percent set by DMSO-only wells. activation, % at 76.9 µM. actives 2.5% (n = 48,000). AID 1346428, 2018;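 active = activation of at least 60% and not above a set upper limit, about 1 call in 100 departs from these limits; inconclusive = activation of 40% to 60%, or above that upper limit; inactive = activation under 40%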; also: 0% is about no effect
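Engineered CHO-K1 line co-expressing GPR32-ProLink and EA-beta-arrestin. Compound treatment lasted 90 min at 37 °C. Luminescence was recorded after 1 h with substrate at ambient temperature, relative to DMSO basal wells.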
SKOV3 invasion – Primary qHTS assay for Inhibitors of ovarian cancer metastasis using an organotypic tumor microenvironment (TME) model; SKOV3ip1-GFP adhesion/invasion on 3D omental model, fluorescence; Potency, µM (highest dose often 45.8 µM), inactives show at the highest dose activity change, negative = inhibition, actives largely listed as inhibitors; actives 0.1% (n = 46,000);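 also: potency is read from the fitted curve at half-maximal effect; plate controls were DMSO wells for no effect and tomatine positive control wells for full effect; nearly all actives have a fitted effect of over 65% in size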
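Primary human omental fibroblast/mesothelial 3D culture pre-formed 48 h. SKOV3ip1-GFP cells added with compounds (0.36-46 umol/L), incubated 2 h RT/16 h 37 C, fixed; GFP cells quantified at 488/509 nm.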
GALK inh – qHTS Assay for Inhibitors of Human Galactokinase (GALK): NCGC Sytravon Library Screen; P51570; recombinant GALK, Kinase-Glo ATP luminescence, 1 h; Potency, µM (series often up to 57.5 µM), inactives show at the highest dose activity, negative = inhibition, hits mostly inhibitors; 44,000 tested, under 10 active;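 also: plate controls were full GALK reaction for no effect and reaction lacking GALK for full effect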
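Human GALK (5 nM) was incubated with 35 uM ATP and 100 uM galactose in 20 mM HEPES pH 8.0 with MgCl2, NaCl, DTT and BSA for 1 h at room temperature. Remaining ATP was measured by Kinase-Glo Plus luminescence.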
NTMT1 inh – Primary qHTS for Inhibitors of N-terminal methyltransferase 1 (NTMT1): MTaseGlo Assay; N-terminal Xaa-Pro-Lys N-methyltransferase 1 (Homo sapiens), Q9BV86; NTMT1 MTase-Glo SAH luminescence, purified enzyme; Potency, µM (top dose mostly 114 µM), inactives show at the top dose activity change, negative = inhibition, most hits filed as inhibitors; actives 2.5% (n = 59,000);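 also: potency is read from the fitted curve at half-maximal effect; plate controls were DMSO vehicle for no effect and no enzyme for full effect; nearly all actives have a fitted effect of over 65% in size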
Target sequence (Q9BV86 whole entry, looked up): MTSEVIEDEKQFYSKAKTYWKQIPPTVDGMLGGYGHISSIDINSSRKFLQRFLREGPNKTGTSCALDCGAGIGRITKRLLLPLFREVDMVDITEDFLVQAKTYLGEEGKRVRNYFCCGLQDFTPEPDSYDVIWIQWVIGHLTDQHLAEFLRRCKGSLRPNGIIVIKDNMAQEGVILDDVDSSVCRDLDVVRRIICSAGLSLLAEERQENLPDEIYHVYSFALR
B2AR arrestin ag – qHTS assay of beta-arrestin-biased ligands of beta2-adrenergic receptor: NCGC Sytravon Library Screen; Beta-2 adrenergic receptor (Homo sapiens), P07550; HTLA Tango cells, beta-arrestin recruitment, luciferase luminescence, 18 h; Potency, µM (titrated, usually from 46.1 µM), most hits filed as activators; 44,000 tested, under 10 active;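 also: potency is read from the fitted curve at half-maximal effect; 0% = DMSO and full agonism = EC100 isoproterenol or metaproterenol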
Target sequence (P07550 whole entry, looked up): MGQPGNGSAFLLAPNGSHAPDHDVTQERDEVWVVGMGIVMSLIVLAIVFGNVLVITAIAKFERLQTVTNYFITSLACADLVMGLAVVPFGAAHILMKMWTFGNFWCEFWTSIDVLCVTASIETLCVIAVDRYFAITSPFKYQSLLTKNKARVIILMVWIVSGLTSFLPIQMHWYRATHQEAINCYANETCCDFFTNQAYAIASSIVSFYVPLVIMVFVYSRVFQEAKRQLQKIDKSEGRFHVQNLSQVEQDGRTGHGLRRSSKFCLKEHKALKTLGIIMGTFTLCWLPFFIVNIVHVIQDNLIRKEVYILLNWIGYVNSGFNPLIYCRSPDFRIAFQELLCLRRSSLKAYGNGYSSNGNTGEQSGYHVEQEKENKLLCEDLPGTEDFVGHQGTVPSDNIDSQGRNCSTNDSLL
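Tango cells expressing recombinant beta2-AR and beta-arrestin were treated with compounds (up to 46 microM titration) in DMEM with 1% FBS for 18 hr at 37 degrees C. Beta-arrestin recruitment drove tTA-dependent luciferase, read by luminescence; curves were fitted and classed.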
PTAP-TSG101 blk – qHTS Validation Assay for Inhibitors of HIV-1 Budding by Blocking the Interaction of PTAP/TSG101: Sytravon Library Screen; Tumor susceptibility gene 101 protein (Homo sapiens), Q99816; Fluorescence polarization, FITC-PTAP peptide/Tsg101, 20 min; Potency, µM (series often up to 115 µM), actives largely listed as inhibitors; 44,000 tested, under 10 active; also: potency is read from the fitted curve at half-maximal effect; 0% is about no effect
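Fluorescence polarization binding of Tsg101 binding domain (10 uM final) to FITC-labeled PTAP-motif peptide (50 nM final) in HEPES pH 7.5/NaCl/Tween 20/EDTA/TCEP buffer; 20 min at r.t. Actives by curve class, <25 µM, efficacy <60% inhibition.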
Active calls of the source: *; i = inactive; ? = inconclusive; nt = no result shown; ! = not active in a repeat; [ ] = another dose, or the depositor's remark. Unless noted, calls follow the shape of the dose curve; as a rule, active = well fitted curve in the direction sought with a large enough effect; inconclusive = small, poorly fitted or top-dose-only effect, or another doubt; inactive = no such curve, though single readings can be large; an effect the other way counts as inactive or inconclusive.

SMILES	DRV1 agonist	SKOV3 invasion	GALK inh	NTMT1 inh	B2AR arrestin ag	PTAP-TSG101 blk
CCc1c(-c2ccccc2)c(-c2ccccc2)nn1-c1ccccc1-c1cccc(OCC(=O)O)c1	nt	nt	nt	0%[57.5 µM]	nt	nt
OCCN1CCN(CCCN2c3ccccc3Sc3ccc(C(F)(F)F)cc32)CC1	-14	-38%	nt	32µM*!	nt	nt
CCOC(=O)N1CCN(c2ncc3c(n2)CC(c2ccccc2O)CC3=O)CC1 (stereo unspecified)	76*	2%	1%	-23%	i	i
Cc1cc(N2CCCCC2)nc2ccc(NC(=O)c3cccc(Cl)c3)cc12	-27	-19%	-6%	-7%	i	i
Cc1cc(C)cc(N(CC(=O)Nc2ccc(C(F)(F)F)cc2)S(=O)(=O)c2c(C)[nH]c(=O)[nH]c2=O)c1	112*	1%	-1%	-10%	i	i
CCCOc1ccc(C(=O)N2CCC(c3nc4ccccc4s3)CC2)cc1	0	11%	6%	?	i	i
COc1cc(NC(=O)CN(c2cc(C)cc(C)c2)S(=O)(=O)c2c(C)[nH]c(=O)[nH]c2=O)cc(OC)c1	12	1%	-2%	13%	i	i
CN(C)CCN(C)C(=O)c1ccc(NC(=O)Nc2ccc(-c3nc(N4CCOCC4)c4ccn(CC(F)(F)F)c4n3)cc2)cc1	nt	?	nt	22µM*!	nt	nt
Cc1ccc(NC(=O)C2CCC(CNS(=O)(=O)c3cccs3)CC2)cc1C (stereo unspecified)	2	i	3%	-7%	i	i
Cc1cc(=O)c2c(O)c3c(O)cc(=O)c4c3c3c(cc(O)c1c23)C(C)(C)C=4O	12	-3%	nt	3.5µM*!	nt	nt
Cc1ccccc1CSc1nc2c(sc3ccccc32)c(=O)n1CCCOC(C)C	21	2%	-6%	7%	i	i
COc1cccc(NC(=O)c2ccc3c(=O)n4nc(Nc5ccccc5OC)sc4nc3c2)c1	3	-7%	-1%	79µM*	i	i
O=C(Nc1nnc(-c2ccco2)o1)c1ccc(Cl)c(Cl)c1	nt	nt	nt	3%	nt	nt
Cc1oc(-c2ccc(Cl)cc2)nc1CN1CCC(C(=O)NCCCN2CCN(c3cccc(Cl)c3)CC2)CC1	-3	-4%	8%	79µM*	i	i
COc1cc(OC)c(NC(=O)NCc2cccn2Cc2ccccc2)cc1Cl	-24	7%	1%	0%	i	i
O=C(c1cc2ccc3cccnc3c2[nH]1)N1CCCCC1	-16	2%	6%	40µM*	i	i
CCOC(=O)C1CCN(C(=O)CSc2n[nH]c(-c3ccc(OC)cc3)n2)CC1	-8	-9%	-4%	-3%	i	i
NC(=O)CSc1nc2ccc(NC(=O)COc3ccccc3)cc2s1	70*	-7%	0%	20%	i	i
Cc1ccc(-c2cc(C(=O)NCc3ccc(S(N)(=O)=O)cc3)c3ccccc3n2)cc1C	nt	nt	nt	-9%	nt	nt
CCOc1ccc(N2C(=O)N(Cc3c(F)cccc3Cl)c3ccccc3S2(=O)=O)cc1	-18	19%	3%	8%	i	i
Cc1cccc(N2CCN(C(=O)CCNS(=O)(=O)c3ccc4c(c3)CCN4C(=O)C3CC3)CC2)c1C	44	13%	0%	0%	i	i
Cc1ccc(-n2ccnc(NCCc3ccc(S(N)(=O)=O)cc3)c2=O)cc1C	95*	-1%	-4%	-6%	i	i
Cc1ccc(OCC(O)Cn2c(=N)n(CCN3CCCCC3)c3ccccc32)cc1 (stereo unspecified)	-1	8.9µM*	2%	?	i	i
O=C1c2[nH]nc(-c3ccc(F)cc3)c2C(c2ccccc2F)N1c1ccccc1 (stereo unspecified)	108*	?	-16%	4%	i	i
Cc1cc(O)c2ccccc2c1O	81*	nt	nt	?	nt	nt
SMILES	DRV1 agonist	SKOV3 invasion	GALK inh	NTMT1 inh	B2AR arrestin ag	PTAP-TSG101 blk
Cc1ccc(NC(=O)CN2C(=O)COc3ccc(S(=O)(=O)N4CCCCC4)cc32)cc1Cl	-30	-4%	3%	4%	i	i
CCc1ccccc1S(=O)(=O)Cc1ccc(C(=O)NCc2ccc(Cl)cc2)o1	?	0%	-15%	-22%	i	i
COc1cc(C)c(/C=C/C(C)=C/C=C/C(C)=C/C(=O)O)c(C)c1C	nt	nt	nt	79µM*	nt	nt
Cc1ccc(-c2cc(C(=O)NCc3ccc(S(C)(=O)=O)cc3)c3ccccc3n2)cc1C	nt	nt	nt	50µM*	nt	nt
Cn1c(=O)c2c(nc(N3CCOCC3)n2Cc2ccccc2Cl)n(C)c1=O	9	i	0%	2%	i	i
CCOc1ccc(S(=O)(=O)n2nc(C)c(S(=O)(=O)N3CCCCCC3)c2C)cc1	-5	i	0%	17%	i	i
CC(=O)NCCNc1nc2c(-c3cccc(C)c3)nnn2c2ccc(Cl)cc12	-4	i	5%	0%	i	i
O=C(Nc1cc(Cl)cc(Cl)c1)c1ccc(F)c(S(=O)(=O)NC2CCCCC2)c1	69*	-8%	-1%	9%	i	i
Cc1ccccc1S(=O)Cc1ccc(C(=O)NCc2ccccc2Cl)o1 (stereo unspecified)	13	i	0%	9%	i	i
CCC(C)C(N)C1=NC(C(=O)N[C@@H](CC(C)C)C(=O)N[C@H](CCC(=O)O)C(=O)N[C@H](C(=O)N[C@H]2CCCCNC(=O)[C@H](CC(N)=O)NC(=O)[C@@H](CC(=O)O)NC(=O)[C@H](Cc3cnc[nH]3)NC(=O)[C@@H](Cc3ccccc3)NC(=O)[C@H]([C@@H](C)CC)NC(=O)[C@@H](CCCN)NC2=O)[C@@H](C)CC)CS1 (stereo partly specified)	nt	nt	nt	7.9µM*!	nt	nt
O=C(Nc1cccc(C(F)(F)F)c1)c1cc(-c2ccc(Cl)cc2)on1	?	17%	6%	8%	i	i
COC(=O)c1ccccc1NC(=O)[C@H]1O[C@@H]2OC(C)(C)O[C@@H]2[C@H]2OC(C)(C)O[C@H]21	-37	i	0%	12%	i	i
